CYP2C9 activ = CYP2C9 (human) activation; P11712; recombinant CYP2C9, luciferin-H conversion, luminescence; active compounds read high; factor 1 = untreated enzyme, 0 = blocked; activation factor at 5 µM; 96,000 tested, 1.4% active;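 active = activation factor of 2 or more for CYP2C9 at a 5 µM dose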
Measles CPE = protection of cells from measles virus | Measles virus-infected cells, CPE protection, absorbance | 140,000 tested, 1.5% active | AID 841 | protection (pct of control), % at 4 µM; in the data active = protection mostly above about 24%, no sharp cut-off; inactive = mostly below about 26%
CYP2C19 act = increases human CYP2C19 enzyme activity; activation factor at 5 µM; 96,000 tested, under 10 active; recombinant CYP2C19, luciferin-H EGE luminescence; active compounds read high; 0 = fully inhibited enzyme, 1 = untreated enzyme; P33261; AID 1025;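 active = activation factor of at least 2 at 5 µM in the primary screen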
Target sequence (P33261 whole entry, looked up): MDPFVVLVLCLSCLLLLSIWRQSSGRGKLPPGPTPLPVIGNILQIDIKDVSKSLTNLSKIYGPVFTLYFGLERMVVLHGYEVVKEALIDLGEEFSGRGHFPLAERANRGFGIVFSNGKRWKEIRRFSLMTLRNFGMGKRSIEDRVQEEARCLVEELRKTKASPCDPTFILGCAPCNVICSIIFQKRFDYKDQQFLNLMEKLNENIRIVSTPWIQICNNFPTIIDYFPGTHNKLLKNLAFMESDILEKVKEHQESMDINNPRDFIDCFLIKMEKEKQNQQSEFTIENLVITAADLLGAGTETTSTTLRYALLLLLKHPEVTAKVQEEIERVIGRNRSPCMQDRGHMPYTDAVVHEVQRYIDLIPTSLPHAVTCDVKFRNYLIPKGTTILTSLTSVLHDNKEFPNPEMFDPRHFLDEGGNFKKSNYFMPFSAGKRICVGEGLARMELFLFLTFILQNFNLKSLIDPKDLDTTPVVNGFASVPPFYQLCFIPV
CYP2C19 inhib = blocks human cytochrome P450 2C19; P33261; CYP2C19 Supersomes, luciferin-H EGE luminescence, 30 min; inhibition, % at 5 µM; 96,000 tested, 21% active;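 active = CYP2C19 inhibition above a set limit at 5 µM in the primary screen, cut at about 50% in these data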
CYP2C9 inhib = human CYP2C9 inhibition | CYP2C9 Supersomes, luciferin-H conversion, luminescence | inhibition, % at 5 µM | 96,000 tested, 20% active | P11712;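 active = blocking of liver enzyme CYP2C9 beyond about 50% at 5 µM, limit read from the data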
Large screens that a line does not name were inactive. Compounds with a hit are over-represented: about 22% of the library has one in this group of screens.

CCOC(=O)N1CCN(S(=O)(=O)c2ccc(F)cc2)CC1	none
COc1ccccc1-c1nnc(SCC(=O)OC(C)C)o1	CYP2C19 inhib 58.7
O=C(Cc1ccccc1)Nc1nonc1NC(=O)c1ccccc1	CYP2C9 inhib 70
CCOC(=O)CNC(=O)CSc1nnc(-c2cccc(C)c2)n1-c1ccc(OC)cc1	CYP2C19 inhib 69
CCOC(=O)N1CCC(Nc2ccc3nnc(-c4ccccc4)n3n2)CC1	CYP2C19 inhib 96, CYP2C9 inhib 93
CS(=O)(=O)Nc1ccc(Br)cc1C(=O)c1ccccc1	CYP2C19 inhib 92, CYP2C9 inhib 88
CCN(CC)C(=O)CSc1nc2cccnc2n1-c1ccccc1OC	none
CCOC(=O)c1nn(-c2ccc(OCC)cc2)c(C)c1C(C)=O	none (no result: CYP2C9 activ, CYP2C19 act, CYP2C19 inhib, CYP2C9 inhib)
Cc1cccc(NC(=O)c2ccc(COc3ccc(Cl)cc3Cl)o2)n1	CYP2C9 inhib 56
Cc1nc2ccccc2c(=O)n1NC(=O)c1ccccc1Cl	none
CCc1ccc(NC(=O)Cc2cn(C)c3ccccc23)cc1	CYP2C9 activ 2.5
CCC1SC2=NC(C)=C(C(=O)OCCOC)C(c3ccc(C(=O)OC)cc3)N2C1=O (centres undefined)	CYP2C19 inhib 65.3, CYP2C9 inhib 65.1
O=C(c1ccccc1)c1coc2ccc(O)c(CN3CCOCC3)c12	CYP2C19 inhib 96, CYP2C9 inhib 56
CC(=O)NC(C)C(=O)OCc1ccc(Cl)cc1Cl (centres undefined)	CYP2C9 activ 2.7, CYP2C19 inhib 59.1
CCOC(=O)c1cnc(SCc2nc(N)nc(Nc3ccccc3)n2)nc1N	CYP2C19 inhib 66, CYP2C9 inhib 84
Brc1cccc(OCCOCCn2ccnc2)c1	CYP2C19 inhib 100, CYP2C9 inhib 99
CCn1cc(S(=O)(=O)CC(=O)Nc2ccc(OC)cc2)c2ccccc21	CYP2C19 inhib 56.1
COc1cc(CNC(=O)c2ccc(Cn3nc(C)c(Cl)c3C)o2)cc(OC)c1	CYP2C19 inhib 62
COC(=O)C1=C(C)NC(C)=C(C(=O)OCCN(C)Cc2ccccc2)C1c1cccc([N+](=O)[O-])c1 (centres undefined)	none (no result: CYP2C9 activ, CYP2C19 act, CYP2C19 inhib, CYP2C9 inhib)
COc1ccc(C(=O)NNC(=O)CN2CCN(c3nc(-c4ccccc4)cs3)CC2)cc1	none (no result: CYP2C9 activ, CYP2C19 act, CYP2C19 inhib, CYP2C9 inhib)
COc1nn(-c2nc(-c3ccccc3)cc(C(F)(F)F)n2)cc1[N+](=O)[O-]	none (no result: CYP2C9 activ, CYP2C19 act, CYP2C19 inhib, CYP2C9 inhib)
COc1ccc(/C(N)=N/OC(=O)Cc2ccc(OC)c(OC)c2)cc1	CYP2C9 inhib 65
Cc1sc2nc(CN(CCc3ccccc3)C(=O)c3ccco3)[nH]c(=O)c2c1C	none (no result: Measles CPE)
COCC(C)n1c(SCC(=O)NNC(=O)c2ccccc2)nc2ccccc2c1=O (centres undefined)	none (no result: CYP2C9 activ, CYP2C19 act, CYP2C19 inhib, CYP2C9 inhib)
NNc1nc(N)c2c(n1)-c1ccccc1CC21CCCC1	none (no result: CYP2C9 activ, CYP2C19 act, CYP2C19 inhib, CYP2C9 inhib)
CCCOC(=O)/C(C(N)=NCc1ccccc1)=C(\O)OCCC	none
COc1ccccc1NC(=S)NNC(=O)c1ccc(O)cc1	none
Nc1c(C(=O)c2ccc(Br)cc2)oc2ccccc12	none (no result: CYP2C9 activ, CYP2C19 act, CYP2C19 inhib, CYP2C9 inhib)
O=C(CCCCCn1c(=S)[nH]c2cc3c(cc2c1=O)OCO3)N1CCN(C(=O)c2ccco2)CC1	CYP2C9 inhib 64.5
Nn1c(CSc2nc3ccccc3o2)nnc1CSc1nc2ccccc2o1	CYP2C19 inhib 72, CYP2C9 inhib 66
Cc1cccc(C(=O)NC(=S)Nc2ccc(S(=O)(=O)N(C)c3ccccc3)cc2)c1	CYP2C9 inhib 66
COc1ccc(S(=O)(=O)N/N=C(/C)c2ccc(Cl)cc2)cc1	CYP2C19 inhib 84, CYP2C9 inhib 79
CC(C)=CC1C=C(C)C(C)C2C(=O)NNC(=O)C12 (centres undefined)	CYP2C19 inhib 51
Cc1ccc(NC2=NCC(=O)N2CCc2ccccc2)cc1C	CYP2C19 inhib 98
Cc1ccc(S(=O)(=O)NCCC(=O)NCc2ccco2)cc1	none (no result: CYP2C9 activ, CYP2C19 act, CYP2C19 inhib, CYP2C9 inhib)
COc1ccc2c(c1)C(SCC(=O)NCCc1ccc(Cl)cc1)CC(C)(C)O2 (centres undefined)	none (no result: CYP2C9 activ, CYP2C19 act, CYP2C19 inhib, CYP2C9 inhib)
O=C(OCc1cc(=O)n2cc(Br)ccc2n1)c1ccc(Cl)c(S(=O)(=O)NCc2ccccc2)c1	none (no result: CYP2C9 activ, CYP2C19 act, CYP2C19 inhib, CYP2C9 inhib)
CCN(CC)S(=O)(=O)c1ccc2oc(C(=O)NCC3COc4ccccc4O3)c(C)c2c1 (centres undefined)	CYP2C9 inhib 75.5
COc1ccccc1NC(=O)c1ccc(Br)o1	CYP2C9 activ 2.4
Cc1ccc(C)c(S(=O)(=O)N2C(=S)NC(=O)C2C(C)C)c1 (centres undefined)	CYP2C19 inhib 55.5, CYP2C9 inhib 95.4
O=C(C1CC1)n1cc(C(=S)N2CCOCC2)c2ccccc21	none
CCCSc1nc2c(cnn2-c2ccc(C)c(C)c2)c(=O)[nH]1	none
N#Cc1c(NC(=O)C2CC(c3ccccc3Cl)=NO2)sc2c1CCC2 (centres undefined)	none
CC1(C)Cc2ccccc2-c2nnc(SCC(=O)Nc3nc4ccccc4s3)n21	none
CCOc1cc(C2Nc3ccccc3C(=O)N2c2ccccc2)ccc1O (centres undefined)	CYP2C19 inhib 61.9, CYP2C9 inhib 95.5
CCCNCc1cc(Cl)c(OCC)c(Cl)c1	none (no result: CYP2C9 activ, CYP2C19 act, CYP2C19 inhib, CYP2C9 inhib)
COc1ccc(CNc2ccc3cn[nH]c3c2)c(OC)c1OC	CYP2C19 inhib 98, CYP2C9 inhib 86
COC(=O)c1ccc(OC)c(CSc2nnc(COc3ccc(Cl)cc3)o2)c1	CYP2C19 inhib 76, CYP2C9 inhib 88
CC1CC(=O)C2=C(C1)Nc1ccccc1N(C(=O)COc1ccccc1)C2c1ccco1 (centres undefined)	CYP2C19 inhib 56
O=C(Nc1ccccc1)N1CCN(c2ncccn2)CC1	CYP2C19 inhib 78, CYP2C9 inhib 52
CC1=NN(C(=O)c2c(Br)c(C)nn2C)C(O)(C(F)(F)F)C1 (centres undefined)	none (no result: CYP2C9 activ, CYP2C19 act, CYP2C19 inhib, CYP2C9 inhib)
COc1ccc(C2(O)CCN(CCCCOc3ccccc3)CC2)cc1	none
Cc1ccc(C)c(NC2=C(Cl)C(=O)OC2OC(=O)c2ccco2)c1 (centres undefined)	CYP2C19 inhib 76, CYP2C9 inhib 58
CCOC(=O)C1=C(C)NC(=O)NC1c1cc(C)sc1C (centres undefined)	none
CCOc1ccccc1N(CC(=O)OC)S(=O)(=O)c1ccccc1	CYP2C19 inhib 51, CYP2C9 inhib 71
Cc1ccc(-c2cc(C(=O)OCC(=O)Nc3cc(C)on3)c3ccccc3n2)c(C)c1	CYP2C9 inhib 79
Cc1ccccc1-c1nc(CS(=O)(=O)CC(=O)NCCCN2CCCC2=O)c(C)o1	none
COCCn1c(SCC(=O)c2ccc(Cl)cc2)nnc1C(C)C	CYP2C19 inhib 73.6
Cc1ccc(C)c2[nH]c(=O)c(CN(Cc3nnnn3C3CCCCC3)CC3CCCO3)cc12 (centres undefined)	CYP2C19 inhib 93, CYP2C9 inhib 65
CCn1c(C(=O)N2CCCC(C(=O)NCCCc3ccccc3)C2)cc2sccc21 (centres undefined)	none (no result: CYP2C9 activ, CYP2C19 act, CYP2C19 inhib, CYP2C9 inhib)
Cc1cc(C)n(CC(=O)NCc2cc(-c3nn(C)c(=O)c4ccccc34)ccc2C)n1	CYP2C9 inhib 55
Cc1csc(NC(=O)c2c(-c3c(Cl)cccc3Cl)noc2C)n1	CYP2C19 inhib 83, CYP2C9 inhib 89
CSc1cccc(NC(=O)CN(C)S(=O)(=O)c2ccc(F)cc2)c1	CYP2C19 inhib 62.7
CC1=CC(C)(C)Nc2ccc(OC(=O)C(C)N3C(=O)c4ccccc4C3=O)cc21 (centres undefined)	CYP2C9 inhib 87.4
Cc1cc(C)c2c(C)c(C(=O)Nc3c(C)n(C)n(-c4ccccc4)c3=O)oc2c1	none (no result: CYP2C9 activ, CYP2C19 act, CYP2C19 inhib, CYP2C9 inhib)
COc1ccc(C2C(C(=O)NCCN3CCOCC3)c3ccccc3C(=O)N2C)cc1OC (centres undefined)	none
O=C(Cn1c(C(=O)NCC2CCCO2)cc2sccc21)c1ccccc1 (centres undefined)	CYP2C9 inhib 51.1

Bioassay records: PubChem, several laboratories
